Data: ChEMBL document CHEMBL1961873, “Compounds: GSK PKIS; Assays: Nanosyn kinase panel” (2012)

Key:
[1] = biological target: T1, Serine/threonine-protein kinase D2 (Homo sapiens) (UniProt Q9BZL6); conditions: at 1 µM;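 also: mean value of PRKD2 inhibition, from the GSK PKIS screening panel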
T1 sequence (whole entry): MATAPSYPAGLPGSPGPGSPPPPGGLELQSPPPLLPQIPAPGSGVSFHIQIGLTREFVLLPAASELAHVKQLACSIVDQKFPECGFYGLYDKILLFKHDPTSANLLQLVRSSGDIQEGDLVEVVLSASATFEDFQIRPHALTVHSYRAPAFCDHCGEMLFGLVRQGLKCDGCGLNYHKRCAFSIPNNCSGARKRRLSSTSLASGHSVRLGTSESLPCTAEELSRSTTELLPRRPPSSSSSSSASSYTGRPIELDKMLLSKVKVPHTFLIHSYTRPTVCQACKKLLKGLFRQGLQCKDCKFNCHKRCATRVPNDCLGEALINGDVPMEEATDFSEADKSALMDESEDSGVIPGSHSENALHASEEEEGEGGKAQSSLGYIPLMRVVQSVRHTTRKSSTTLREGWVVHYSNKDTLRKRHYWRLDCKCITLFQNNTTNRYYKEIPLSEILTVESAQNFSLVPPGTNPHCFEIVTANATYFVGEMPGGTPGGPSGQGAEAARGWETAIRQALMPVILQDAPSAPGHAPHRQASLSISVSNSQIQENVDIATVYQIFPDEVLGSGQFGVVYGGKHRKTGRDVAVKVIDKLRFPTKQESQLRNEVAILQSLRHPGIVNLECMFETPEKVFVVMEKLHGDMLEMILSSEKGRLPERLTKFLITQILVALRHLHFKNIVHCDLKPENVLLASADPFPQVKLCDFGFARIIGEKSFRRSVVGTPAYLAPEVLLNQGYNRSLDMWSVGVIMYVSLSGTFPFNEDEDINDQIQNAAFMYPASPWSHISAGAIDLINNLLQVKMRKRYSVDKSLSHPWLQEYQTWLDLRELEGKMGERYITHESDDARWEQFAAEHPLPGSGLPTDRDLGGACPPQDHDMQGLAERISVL

[2] = biological target: T2, Serine/threonine-protein kinase D3 (Homo sapiens) (UniProt O94806); conditions: at 0.1 µM
T2 sequence (whole entry): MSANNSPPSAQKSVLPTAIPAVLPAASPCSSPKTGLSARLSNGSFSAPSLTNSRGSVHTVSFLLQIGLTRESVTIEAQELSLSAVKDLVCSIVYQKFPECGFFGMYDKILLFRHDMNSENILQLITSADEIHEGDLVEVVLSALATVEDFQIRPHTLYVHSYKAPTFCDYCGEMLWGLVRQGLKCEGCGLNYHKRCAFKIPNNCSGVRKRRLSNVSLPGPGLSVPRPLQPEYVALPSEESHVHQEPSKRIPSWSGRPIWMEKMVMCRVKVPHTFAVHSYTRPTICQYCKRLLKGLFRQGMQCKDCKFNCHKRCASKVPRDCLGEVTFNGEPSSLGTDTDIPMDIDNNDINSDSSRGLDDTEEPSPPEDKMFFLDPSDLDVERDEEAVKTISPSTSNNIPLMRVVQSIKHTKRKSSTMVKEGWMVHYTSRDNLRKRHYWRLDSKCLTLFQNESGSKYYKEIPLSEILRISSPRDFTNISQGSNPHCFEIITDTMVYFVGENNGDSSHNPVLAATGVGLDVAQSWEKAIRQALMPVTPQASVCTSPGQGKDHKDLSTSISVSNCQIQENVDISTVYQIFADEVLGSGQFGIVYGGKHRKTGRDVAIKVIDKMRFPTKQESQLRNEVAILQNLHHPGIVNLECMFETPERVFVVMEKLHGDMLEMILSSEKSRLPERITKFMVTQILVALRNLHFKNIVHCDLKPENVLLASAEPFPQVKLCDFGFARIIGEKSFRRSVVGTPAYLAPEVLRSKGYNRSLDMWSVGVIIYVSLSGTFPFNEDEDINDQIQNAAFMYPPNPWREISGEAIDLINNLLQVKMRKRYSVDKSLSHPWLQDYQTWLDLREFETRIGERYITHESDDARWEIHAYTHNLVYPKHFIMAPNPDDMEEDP

[3] = biological target: T2, Serine/threonine-protein kinase D3 (Homo sapiens); conditions: at 1 µM
[4] = biological target: T3, cGMP-dependent protein kinase 1 (Homo sapiens) (UniProt Q13976); conditions: at 0.1 µM
T3 sequence (whole entry): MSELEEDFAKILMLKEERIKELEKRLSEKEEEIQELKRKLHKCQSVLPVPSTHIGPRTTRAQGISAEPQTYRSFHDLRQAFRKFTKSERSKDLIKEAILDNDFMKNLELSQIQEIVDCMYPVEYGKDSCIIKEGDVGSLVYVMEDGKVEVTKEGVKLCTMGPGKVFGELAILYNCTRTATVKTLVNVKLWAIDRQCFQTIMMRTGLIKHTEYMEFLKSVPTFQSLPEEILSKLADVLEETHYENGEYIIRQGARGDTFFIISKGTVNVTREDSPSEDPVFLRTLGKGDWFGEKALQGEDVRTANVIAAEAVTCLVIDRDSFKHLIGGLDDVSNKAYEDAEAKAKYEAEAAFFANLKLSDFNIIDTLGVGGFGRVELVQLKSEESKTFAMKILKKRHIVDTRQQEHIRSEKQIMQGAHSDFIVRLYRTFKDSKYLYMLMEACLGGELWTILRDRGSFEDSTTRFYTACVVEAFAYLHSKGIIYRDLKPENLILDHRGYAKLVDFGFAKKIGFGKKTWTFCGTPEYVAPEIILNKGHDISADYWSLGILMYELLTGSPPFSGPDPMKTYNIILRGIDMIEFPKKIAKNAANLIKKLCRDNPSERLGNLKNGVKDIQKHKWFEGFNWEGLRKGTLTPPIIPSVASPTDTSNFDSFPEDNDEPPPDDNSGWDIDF

[5] = biological target: T3, cGMP-dependent protein kinase 1 (Homo sapiens); conditions: at 1 µM
[6] = biological target: T4, cGMP-dependent protein kinase 2 (Homo sapiens) (UniProt Q13237); conditions: at 0.1 µM
T4 sequence (whole entry): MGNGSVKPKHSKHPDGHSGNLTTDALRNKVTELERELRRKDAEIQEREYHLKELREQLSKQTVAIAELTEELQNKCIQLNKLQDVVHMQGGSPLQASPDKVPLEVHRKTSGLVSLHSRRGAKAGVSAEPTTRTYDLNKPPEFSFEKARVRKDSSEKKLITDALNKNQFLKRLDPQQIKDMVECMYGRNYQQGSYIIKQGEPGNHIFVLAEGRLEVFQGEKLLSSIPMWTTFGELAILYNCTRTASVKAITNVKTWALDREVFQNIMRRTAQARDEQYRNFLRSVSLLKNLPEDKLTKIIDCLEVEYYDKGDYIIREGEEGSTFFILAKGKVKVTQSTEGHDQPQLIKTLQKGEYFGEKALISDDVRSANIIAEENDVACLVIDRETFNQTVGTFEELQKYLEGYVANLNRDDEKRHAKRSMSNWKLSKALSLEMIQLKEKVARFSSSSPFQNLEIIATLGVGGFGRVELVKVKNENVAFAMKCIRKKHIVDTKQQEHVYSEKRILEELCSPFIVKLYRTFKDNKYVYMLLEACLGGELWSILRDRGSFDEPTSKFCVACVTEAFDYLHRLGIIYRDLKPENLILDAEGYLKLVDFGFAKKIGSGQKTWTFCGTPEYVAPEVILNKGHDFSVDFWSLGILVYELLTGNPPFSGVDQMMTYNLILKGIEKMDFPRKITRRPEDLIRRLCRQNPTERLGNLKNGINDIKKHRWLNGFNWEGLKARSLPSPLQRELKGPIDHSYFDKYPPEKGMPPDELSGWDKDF

[7] = biological target: T4, cGMP-dependent protein kinase 2 (Homo sapiens); conditions: at 1 µM
[8] = biological target: T5, cAMP-dependent protein kinase catalytic subunit PRKX (Homo sapiens) (UniProt P51817); conditions: at 0.1 µM
T5 sequence (whole entry): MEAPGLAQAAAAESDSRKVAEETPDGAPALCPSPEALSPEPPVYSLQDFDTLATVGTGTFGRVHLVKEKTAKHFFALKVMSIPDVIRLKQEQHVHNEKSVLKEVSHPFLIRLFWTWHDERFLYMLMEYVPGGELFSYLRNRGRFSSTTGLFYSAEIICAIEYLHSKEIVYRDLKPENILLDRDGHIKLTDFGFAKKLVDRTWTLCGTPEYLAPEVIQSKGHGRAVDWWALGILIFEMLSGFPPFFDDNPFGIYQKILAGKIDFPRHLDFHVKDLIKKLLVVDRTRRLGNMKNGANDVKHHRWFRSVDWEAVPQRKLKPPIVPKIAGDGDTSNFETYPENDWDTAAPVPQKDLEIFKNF

[9] = biological target: T5, cAMP-dependent protein kinase catalytic subunit PRKX (Homo sapiens); conditions: at 1 µM
[10] = biological target: Rho-associated protein kinase 1 (Homo sapiens) (UniProt Q13464); conditions: at 0.1 µM;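 also: values are mean percent inhibition of ROCK1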
Rho-associated protein kinase 1 (Homo sapiens), sequence (Q13464 2-1354 limits assumed): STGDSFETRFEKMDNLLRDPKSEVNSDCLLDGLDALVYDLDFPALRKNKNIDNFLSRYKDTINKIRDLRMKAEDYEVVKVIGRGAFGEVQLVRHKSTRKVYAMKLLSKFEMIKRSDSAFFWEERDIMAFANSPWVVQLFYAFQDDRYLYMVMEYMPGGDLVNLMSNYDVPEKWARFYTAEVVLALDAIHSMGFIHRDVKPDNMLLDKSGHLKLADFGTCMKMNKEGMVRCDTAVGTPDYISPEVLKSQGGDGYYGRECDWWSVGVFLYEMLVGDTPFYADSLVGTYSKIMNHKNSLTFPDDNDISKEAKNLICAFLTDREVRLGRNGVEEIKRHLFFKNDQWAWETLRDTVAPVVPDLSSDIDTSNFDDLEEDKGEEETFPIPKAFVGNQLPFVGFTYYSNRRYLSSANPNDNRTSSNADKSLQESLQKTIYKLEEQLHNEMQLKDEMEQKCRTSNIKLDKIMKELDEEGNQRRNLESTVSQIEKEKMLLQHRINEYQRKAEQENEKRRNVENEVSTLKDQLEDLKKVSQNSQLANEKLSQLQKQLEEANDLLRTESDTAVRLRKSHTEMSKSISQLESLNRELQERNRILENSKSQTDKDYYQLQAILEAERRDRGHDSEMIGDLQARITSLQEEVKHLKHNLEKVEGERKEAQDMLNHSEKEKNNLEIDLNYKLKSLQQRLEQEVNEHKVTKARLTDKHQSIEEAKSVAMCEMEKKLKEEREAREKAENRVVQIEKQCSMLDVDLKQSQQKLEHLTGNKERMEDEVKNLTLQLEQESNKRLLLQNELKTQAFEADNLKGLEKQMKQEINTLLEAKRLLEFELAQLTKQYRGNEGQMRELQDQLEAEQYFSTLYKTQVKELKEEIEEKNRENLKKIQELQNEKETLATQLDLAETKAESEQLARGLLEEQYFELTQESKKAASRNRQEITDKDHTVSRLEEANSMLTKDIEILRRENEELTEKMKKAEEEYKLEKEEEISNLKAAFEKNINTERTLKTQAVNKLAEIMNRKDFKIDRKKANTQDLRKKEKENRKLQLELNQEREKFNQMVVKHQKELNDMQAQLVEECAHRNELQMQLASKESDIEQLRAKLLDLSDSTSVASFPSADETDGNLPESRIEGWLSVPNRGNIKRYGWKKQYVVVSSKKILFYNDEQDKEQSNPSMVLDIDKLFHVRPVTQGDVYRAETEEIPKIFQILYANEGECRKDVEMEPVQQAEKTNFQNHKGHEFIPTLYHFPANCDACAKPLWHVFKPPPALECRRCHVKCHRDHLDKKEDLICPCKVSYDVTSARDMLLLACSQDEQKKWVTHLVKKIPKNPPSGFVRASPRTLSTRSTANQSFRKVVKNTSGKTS

Row | Structure (SMILES) | inhibition [1] | inhibition [2] | inhibition [3] | inhibition [4] | inhibition [5] | inhibition [6] | inhibition [7] | inhibition [8] | inhibition [9] | inhibition [10]
1 | Cc1cccc(Nc2ncc(-c3ccccc3)o2)c1 | 3.61% | 2.84% | 4.5% | 5.35% | 11.3% | 6.06% | 10.7% | 11.3% | 12% | 1.64%
2 | COc1cc(N2CCN(C(C)C)CC2)ccc1Nc1nc(Nc2ccc(F)cc2C(N)=O)c2cc[nH]c2n1 | 83.9% | 38.8% | 79.8% | 11.5% | 55% | 6% | 25.4% | 5.37% | 5.35% | 1.79%
3 | COc1ccc2[nH]c3c4[nH]c5ccc(OC)cc5c4c4c(c3c2c1)C(=O)NC4=O | 45.9% | 5.31% | 14.4% | 6.13% | 35% | 69.5% | 72.5% | 9.07% | 46% | 1.15%
4 | Fc1ccc(-c2cc(-c3c[nH]nc3-c3ccccn3)ccn2)cc1 | 32.4% | 6.2% | 20.5% | 1.49% | 4.77% | 1.37% | 2.9% | 1.98% | 5.03% | -0.11%
5 | Clc1ccc(-c2nn3ncccc3c2-c2ccnc(Nc3ccccc3)n2)cc1 | 2.67% | 1.78% | 4.14% | 3.3% | 5.54% | 1.46% | 3.41% | 2.16% | 2.02% | 2.28%
6 | CCn1c(-c2nonc2N)nc2c(C#CC(C)(C)O)nc(OC[C@H](N)c3ccccc3)cc21 | 25.6% | 5.89% | 28.6% | 23.8% | 71.3% | 56.9% | 78.8% | 84.2% | 87.1% | 2.85%
7 | CCn1c(-c2nonc2N)nc2cnc(Oc3cccc(NC(=O)c4ccc(N(C)C)cc4)c3)cc21 | 5.77% | 1.61% | 2.97% | 56.1% | 73% | 21.7% | 60.8% | 12.9% | 55.8% | 85.5%
8 | COc1cccc(-c2c[nH]c3c(N/N=C/c4ccncc4)ncnc23)c1 | 5.96% | 1.85% | 5.38% | 2.91% | 4.69% | 1.71% | 8.58% | 1.13% | -0.16% | 1.94%
